The campaign covered roughly 2,200 compounds. About 2,000 (91%) were called active.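 Rule for the calls: active = luminescence in either of two replicates above the same-plate mean plus 3 SD of the low-dose dopamine control; inactive = the rest.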 So high a share suggests a set chosen from earlier hits. Not all results are given here.

For the assay, the target named is D(1A) dopamine receptor (Homo sapiens) (UniProt P21728). The experiment in a line: D1 receptor positive allosteric modulators, retest, confirmation, cell-based, HEK293 D1, CRE-luciferase, duplicate (AID 642). Conditions: dopamine EC30 potentiation, at 10 µM, stronger effect = higher value.
D(1A) dopamine receptor (Homo sapiens), sequence (P21728 whole entry, looked up): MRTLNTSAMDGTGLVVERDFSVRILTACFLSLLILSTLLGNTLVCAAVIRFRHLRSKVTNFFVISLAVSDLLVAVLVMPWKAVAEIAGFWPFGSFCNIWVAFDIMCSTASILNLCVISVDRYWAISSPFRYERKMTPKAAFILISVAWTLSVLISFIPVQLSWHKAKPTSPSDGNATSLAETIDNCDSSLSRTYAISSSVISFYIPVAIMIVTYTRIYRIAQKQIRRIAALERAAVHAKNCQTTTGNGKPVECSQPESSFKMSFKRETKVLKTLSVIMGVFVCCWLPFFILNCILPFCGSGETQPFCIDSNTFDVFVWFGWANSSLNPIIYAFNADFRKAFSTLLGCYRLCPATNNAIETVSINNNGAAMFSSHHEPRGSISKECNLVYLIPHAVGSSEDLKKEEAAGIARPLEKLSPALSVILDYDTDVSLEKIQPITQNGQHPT
Turning to `COc1ccc(-c2nnco2)cc1OC`, the luminescence was 10800 (active).
In the case of `N#Cc1nc(Cc2ccccc2)oc1NCCc1ccccc1` it was 8810 (active); in that of `CCCn1c(=O)c2[nH]c(C3CCCC3)nc2n(CCC)c1=O`, 22800 (active); in that of `C=CCn1cnc2scc(-c3ccccc3)c2c1=O`, 16400 (active).
In the case of `CCCSc1nc2c(c(=O)[nH]c(=O)n2C)n1CCc1ccccc1` it was 24800 (active).
Next, `CCOC(=O)c1cc(C)sc1NC(=O)C1CCC1`: 19700 (active); `CN(C)c1nc(N)nc(CSc2nnnn2-c2cccc3ccccc23)n1`: 7470 (active); `C/C(Cl)=C\Cn1c(Nc2cccc(C)c2)nc2c1c(=O)n(C)c(=O)n2C`: 12000 (active).
As for `COc1ccc(-c2nnc(SCC(=O)NC3CCCCC3)o2)cc1OC`, the luminescence is 12200 (active).
Next, `COC(=O)Nc1ncc(CN2C(=O)c3ccccc3C2=O)s1`: 9780 (active); `CC1CCN(c2nc3c(c(=O)[nH]c(=O)n3C)n2CCCc2ccccc2)CC1`: 14000 (active); `COc1cc(NC(=O)N2CCOCC2)cc(OC)c1`: 7060 (inactive).
Turning to `N#CCSc1nc2ccccc2c(=O)n1-c1ccccc1`, the luminescence was 19300 (active).
Take `CC1(C)Cc2ccccc2-c2nc(CN3CCOCC3)[nH]c(=O)c21`: the luminescence was 19300 (active).
Take `CCSc1nc(C)nc2c1oc1ccccc12`: the luminescence was 15900 (active).
Regarding `COc1ncnc2sc3c(c12)CCCC3`, the luminescence was 9980 (active).
As for `COc1ccc(Nc2cc(C)nc(-n3nc(C)cc3C)n2)cc1`, the luminescence was 13700 (active).
As to `FC(F)(F)c1cc(-c2ccco2)nc(N2CCOCC2)n1`, the luminescence is 24200 (active).
For `Cc1ccc(C2CC(c3cccc(C)c3)n3nc(N)nc3N2)cc1` (configuration not stated), the luminescence is 8720 (active).
Next, `CCOC(=O)c1cc2n(c1C)-c1ccccc1C2=O`: 9350 (active); `COc1ccc(-c2n[nH]c(C)c2-c2ccc(OC)c(OC)c2)c(O)c1`: 7480 (active); `CCCc1nc(N)nc2c1C(=O)CC(C)(C)C2`: 24100 (active).
Take `CCCN1Cc2cccc(C(=O)NCc3ccccc3)c2C1=O`: the luminescence was 12000 (active).
Next, `CCOc1ccc2c(c1)cc(CN(C(=O)CC)C1CCCCC1)c1nnnn12`: 16400 (active); `O=C(NCc1ccccn1)c1ccc2nc(-c3ccco3)c(-c3ccco3)nc2c1`: 10400 (active).
Next, `c1ccc2c(NCC3CCCO3)nc(-c3ccncc3)nc2c1` (configuration not stated): 9880 (active).
For the molecule `COC(=O)C1=C(C)NC2=C(C(=O)c3ccccc32)C1c1ccc(-c2ccc(C(=O)O)cc2)o1` (configuration not stated), the luminescence is 12100 (active).
As to `C/C(=C\C(=O)c1ccccc1)Nc1cccc(O)c1`, the luminescence is 3550 (active).
In the case of `Cc1ccc(C2CC(c3cccc(Br)c3)n3nc(N)nc3N2)cc1` (configuration not stated) it was 10800 (active); in that of `CCSc1ncnc2c(C#N)c3n(c12)CCCCC3`, 18600 (active); in that of `c1coc(-c2nc3nc4ccccc4n3nc2-c2ccco2)c1`, 14000 (active).
Regarding `CCOc1cc(-c2noc(CCC(=O)N3CCOCC3)n2)ccc1OC`, the luminescence was 10500 (active).
In the case of `CCCc1nc(-c2ccccc2O)n(-c2ccccc2)n1` it was 14800 (active); in that of `Cc1cc(C)c2c(n1)nn1c(-n3ccnc3)cc(C)nc21`, 11600 (active); in that of `CCn1nc(C(=O)OCC(=O)N2c3ccccc3CC2C)c2ccccc2c1=O` (configuration not stated), 13900 (active).
Take `Cn1c(/C(C#N)=C2/CCCCCN2)nc2ccccc21`: the luminescence is 15000 (active).
Consider `Cc1nn(-c2ccccc2)c2c1C(=O)NC(=O)C(C)(C)C2`, for which the luminescence was 17700 (active).
In the case of `CCCCc1c(O)nc2n(c1=O)CCS2` it was 4500 (inactive); in that of `O=C(NCc1ccco1)c1cnn2c(C(F)(F)F)cc(-c3ccco3)nc12`, 8660 (active); in that of `CCn1c(=N)c(S(=O)(=O)c2ccc(F)cc2)cc2c(=O)n3ccccc3nc21`, 18300 (active).
In the case of `CCCCNc1nc2ccccc2nc1NS(=O)(=O)c1cccs1` it was 15900 (active); in that of `C#CCNc1nc(C(C)C)nc2c1nnn2Cc1ccccc1F`, 11700 (active).
For the molecule `COc1ccc(S(=O)(=O)Nc2ccc(S(=O)(=O)N3CCCCC3)cc2)cc1OC`, the luminescence is 13000 (active).
Next, `Cn1c(=O)c2[nH]c(NCC3CCCO3)nc2n(-c2ccccc2)c1=O` (configuration not stated): 8480 (active); `CCOc1ccc2[nH]c(=O)c(C(c3nnnn3CCOC)N3CCOCC3)cc2c1` (configuration not stated): 5420 (inactive); `Oc1ccc(-c2csc(Nc3cccnc3)n2)cc1`: 10600 (active).
Next, `CCCn1c(=NC(C)=O)c(C(=O)OCC)cc2c(=O)n3ccccc3nc21`: 9880 (active).
In the case of `N#Cc1nc(N)nc(N(c2ccccc2)c2ccccc2)n1` it was 13100 (active); in that of `CCc1ccc2oc(=O)cc(CN3CCCCC3C)c2c1` (configuration not stated), 10700 (active); in that of `CC(C)c1cc(C(=O)O)on1`, 5510 (inactive).
Consider `Cc1cc(C(F)(F)F)nn1-c1nc(-c2ccco2)cc(C(F)(F)F)n1`, for which the luminescence is 8160 (active).
As to `Cc1ccc(S(=O)(=O)c2c(N)n(C)c3nc4ccccc4nc23)cc1`, the luminescence was 11800 (active).
In the case of `N#Cc1c(N)sc2c1CCN(C(=O)OCc1ccccc1)C2` it was 11700 (active); in that of `COc1ccc(Nc2oc(-c3ccccc3Cl)nc2C#N)cc1`, 15100 (active); in that of `c1ccc(-c2nnc3n2NC(c2ccc4c(c2)OCO4)S3)cc1` (configuration not stated), 13600 (active).
Consider `COC(=O)[C@H](C(C)C)n1c(C)c(C(C)=O)c(C(C)=O)c1C`, for which the luminescence was 7760 (inactive).
Next, `CC(=O)OC(C)C[N+](C)(C)C` (configuration not stated): 6620 (active); `O=C(C1CCC1)N1CCc2cc(S(=O)(=O)NCc3cccnc3)ccc21`: 13000 (active); `O=S(=O)(c1cccs1)N1CCc2ccccc2C1`: 12600 (active).
Consider `CCCCSc1nc2c(c(=O)n1CC)SC(C)C2` (configuration not stated), for which the luminescence was 8100 (active).
Regarding `CC1Oc2ccccc2N(Cc2cccnc2)C1=O` (configuration not stated), the luminescence is 10900 (active).
In the case of `COc1ccc(-c2nnn(Cc3nc(N)nc(N4CCCCC4)n3)n2)cc1` it was 12600 (active); in that of `COC(=O)c1ccccc1NC(=O)C1CCN(S(=O)(=O)c2cc(OC)ccc2OC)CC1`, 13600 (active).
`CC(=O)Nc1cccc(Oc2cc(C#N)c(C#N)cc2N2CCOCC2)c1`: the luminescence was 18800 (active).
In the case of `CCNc1nc(NCC)nc(N(C)n2cnnc2)n1` it was 15800 (active).
Next, `CCOc1ccc(-c2nnn(CC(=O)N3CCN(c4ccc(OC)cc4)CC3)n2)cc1OCC`: 9620 (active); `COc1cc(-c2nn3c(-c4cccc(C)c4)nnc3s2)cc(OC)c1OC`: 12800 (active); `N#CCCN1CCN(S(=O)(=O)c2ccc(S(=O)(=O)NC3CCCCC3)cc2)CC1`: 5770 (active).
Next, `CCOC(=O)c1c(NC(=O)CSc2nnc(Cc3csc(N)n3)n2C)sc(C)c1C`: 9070 (active); `CCc1cc(=O)oc2cc(OCC(=O)N3CCCc4ccccc43)ccc12`: 14000 (active).
Regarding `CC1CCN(c2oc(-c3ccccc3F)nc2C#N)CC1`, the luminescence is 8980 (active).
Next, `CCC(=O)NC(=Nc1nc2ccccc2s1)NC(=O)CC`: 18700 (active); `O=c1cc(-c2ccccc2)nc(N2CCCCC2)[nH]1`: 12700 (active); `Cc1ccc(-c2nn(-c3ccccc3)cc2CN(Cc2ccccc2)C(=O)CCC(=O)O)o1`: 9380 (active).
Next, `COc1ccc(-c2cc(C(F)(F)F)nc(S(C)(=O)=O)n2)cc1OC`: 10100 (active).
Regarding `CCOc1ccc(Nc2oc(Cc3ccccc3)nc2C#N)cc1`, the luminescence was 10900 (active).
In the case of `COc1ccc(-c2nn3c(-c4ccccc4)nnc3s2)cc1OC` it was 22300 (active); in that of `COc1ccc(CCNc2ncnc3nc[nH]c23)cc1OC`, 14700 (active); in that of `CCn1ncc(C2=NOC(C(=O)Nc3ccccc3C(=O)OC)C2)c1C` (configuration not stated), 14000 (active).
Turning to `Cn1c(=O)c2cn(-c3cccc4ccccc34)cc2n(C)c1=O`, the luminescence was 8890 (active).
Take `Nc1ccc(S(=O)(=O)NC(=O)c2ccccc2)cc1`: the luminescence is 5620 (inactive).
For `COc1ccc(NC(=O)C2CCCN(S(=O)(=O)c3cccc4cccnc34)C2)cc1OC` (configuration not stated), the luminescence was 13800 (active).
Next, `CCCS(=O)(=O)N1CCC(C(=O)NCCc2ccc(OC)c(OC)c2)CC1`: 7140 (inactive).
With `CC(C)C1C2=C(CC(C)(C)CC2=O)ON1c1ccccc1` (configuration not stated), the luminescence was 12900 (active).
For the molecule `CCOC(=O)/C=c1\s/c(=C\c2ccccc2OC)c(=O)n1CC(=O)N1CCOCC1`, the luminescence is 15600 (active).
As to `C=CCSc1nc2c(c(=O)[nH]1)C(C(C)C)C(C#N)=C(N)O2` (configuration not stated), the luminescence is 18500 (active).
Next, `COc1ccc(CCNC(=O)c2cc3sccc3n2C)cc1OC`: 7950 (inactive); `CC(C)n1c(C(O)c2ccccc2)nc2ccccc21` (configuration not stated): 6650 (active).
Turning to `O=C(c1ccco1)N1CCN=C1SCc1cccc(Cl)c1`, the luminescence is 9520 (active).
Take `c1ccc(COc2nsnc2N2CCOCC2)cc1`: the luminescence was 9440 (active).
As for `COc1ccc(S(=O)(=O)N(C)CC(=O)Nc2ccc3c(c2)OCCO3)cc1OC`, the luminescence is 7550 (active).
In the case of `O=C(CSc1nnc2scc(-c3ccc(F)cc3)n12)NCc1ccco1` it was 11300 (active); in that of `COC(=O)C(C)C1Sc2ccccc2NC1=O` (configuration not stated), 11200 (active).
In the case of `CCOc1cccc(-n2nnnc2-c2ccc(OC)cc2)c1` it was 10400 (active); in that of `COc1ncnc2c1N=C1CC(C)(C)CC(N)=C1S2`, 8600 (active).
In the case of `CC(=O)c1ccc(Oc2cc(C)nc(-n3nc(C)cc3C)n2)cc1` it was 17900 (active); in that of `CCOC(=O)c1c(NC(=O)CSc2nnc(CN3CCOCC3)n2C)sc2c1CCCC2`, 11600 (active); in that of `COc1nc(NCc2ccc(Cl)cc2)nc(OC)n1`, 13700 (active).
For the molecule `CCOc1ccc(Cn2c(SCCCCC#N)nc3c2c(=O)n(C)c(=O)n3C)cc1OCC`, the luminescence is 14200 (active).
As for `CCOc1cc(C(=O)N2CCc3cc(OC)c(OC)cc3C2)ccc1OC(F)F`, the luminescence is 24600 (active).
In the case of `COc1ccc(CCNC(=O)CCn2c(=O)oc3ccccc32)cc1OC` it was 12500 (active); in that of `CN1CCN(CC(O)COCc2ccc3c(c2)OCO3)CC1` (configuration not stated), 6270 (active).
Take `CCn1cc(C(=O)NCC2COc3ccccc3O2)c2cc(OC)c(OC)cc2c1=O` (configuration not stated): the luminescence is 9310 (active).
Consider `COc1ccc(CCN(C)C(=O)C2CCCN(Cc3ccc(OC)c(OC)c3)C2)cc1OC` (configuration not stated), for which the luminescence was 7890 (active).
Take `COc1ccc(-n2c(Cc3cccn3C)nnc2SCC(=O)Nc2cc(C)cc(C)c2)cc1`: the luminescence was 4890 (inactive).
Turning to `CCOc1ccccc1C1CC(c2ccccc2)Nc2nc(N)nn21` (configuration not stated), the luminescence is 10100 (active).
In the case of `O/N=C(\c1ccc2c(c1)OCCO2)C1CCCCC1` it was 10600 (active).
